Experimental data reported in PubChem BioAssay.
Activity calls are given as the source filed them.

Assays:
[1] = test system: XIP peptide (Xip251-270) binding; experiment: small-molecule binders of XIP peptide, primary screen, biochemical, small-molecule microarray, fluorescence 635/667 nm, 0.1 µg/mL protein (AID 1182); conditions: fluorescent protein binding, 635 nm, higher = more signal, called active from +8 up or from −8 down
[2] = test system: XIP peptide (Xip251-270); experiment: small-molecule binders of XIP peptide, primary screen, biochemical, small-molecule microarray, fluorescence 635/667 nm, 0.5 µg/mL protein (AID 1183); conditions: small-molecule microarray binding, fluorescence 635 nm; higher = more signal
[3] = Plasmodium falciparum growth inhibition, primary screen, strain 3D7, DAPI fluorescence, 100 nL (AID 1184);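 also: parasites grown inside human red blood cells in medium with human serum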; conditions: P. falciparum 3D7 growth, 3 d, higher = more signal
[4] = biological target: Homeobox protein Hox-A13 (Mus musculus) (UniProt Q62424); experiment: inhibitors of HoxA13-DNA binding, primary screen, biochemical, fluorescence polarization, labeled oligonucleotide (AID 1185); conditions: 15 min, higher = more signal, called active from +8 up or from −8 down
Sequence of Homeobox protein Hox-A13 (Mus musculus) (Q62424 whole entry, looked up): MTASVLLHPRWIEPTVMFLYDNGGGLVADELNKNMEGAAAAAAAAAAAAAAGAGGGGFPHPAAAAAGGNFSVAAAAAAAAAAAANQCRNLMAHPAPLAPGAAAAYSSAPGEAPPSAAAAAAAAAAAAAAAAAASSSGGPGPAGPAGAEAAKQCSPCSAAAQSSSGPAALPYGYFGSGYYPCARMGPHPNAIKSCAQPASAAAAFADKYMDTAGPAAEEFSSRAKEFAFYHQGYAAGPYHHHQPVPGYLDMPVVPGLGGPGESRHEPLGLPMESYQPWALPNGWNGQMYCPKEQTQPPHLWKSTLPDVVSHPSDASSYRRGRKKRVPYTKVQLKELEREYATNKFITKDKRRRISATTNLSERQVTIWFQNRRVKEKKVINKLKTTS

Row | SMILES | composite z-score [1] | composite z-score [2] | z-score [3] | z-score [4]
1 | COC(OC)[C@@H](C)[C@H](OC)[C@@H](C)[C@H](OC)c1ccccc1 | -0.17 (inactive) | -0.0245 | 0.129 | -0.402 (inactive)
2 | CCOC(=O)[C@H](CC(C)C)NC(=O)CCC1CC(OC(=O)NCCc2ccc(F)cc2)CC2(CCCC(COC(=O)NCc3cccc4ccccc34)O2)O1 (some centres not stated) | -0.008 (inactive) | 0.24 | -1.48 | -5.81 (inactive)
3 | CCN1C(=O)[C@H]2[C@H]3[C@H](O)[C@H](O)CC(=NOC(C)CN4CCCc5nc(C)c(C)cc54)[C@@H]3CC[C@H]2C1=O (some centres not stated) | 0.302 (inactive) | 0.148 | 0.393 | -10.2 (active)
4 | C=CC[C@@H]1C=C[C@H](ON=C2C[C@@H](O)[C@@H](O)[C@@H]3[C@@H]4C(=O)N(CC)C(=O)[C@@H]4CC[C@@H]23)[C@@H](CO)O1 | -0.192 (inactive) | -1.06 | -0.689 | 0.0713 (inactive)
5 | CC(=O)OC[C@H]1O[C@H](CC=NOC[C@@H](O)COCc2ccco2)C=C[C@@H]1OC(C)=O | 0.084 (inactive) | 0.479 | 0.466 | -0.226 (inactive)
6 | COC(=O)[C@H](C)NC(=O)CCC1CC(OC(=O)NCc2cccc3ccccc23)CC2(CCCC(COC(=O)NCCc3ccccc3OC)O2)O1 (some centres not stated) | -0.0645 (inactive) | 0.384 | -1.47 | -4.27 (inactive)
7 | CC1(C)O[C@H]2OC([C@H](O)CON3C(=O)c4ccccc4C3=O)[C@H](O)[C@H]2O1 (some centres not stated) | -0.592 (inactive) | 0.291 | 0.696 | 0.366 (inactive)
8 | COC(=O)[C@H](Cc1ccccc1)NC(=O)[C@@H](C)CO | -0.285 (inactive) | -0.9 | -1.23 | 1.16 (inactive)
9 | C#CCCCON=C1C[C@@H](O)[C@@H](O)[C@@H]2[C@@H]3C(=O)N(C[C@@H]4CCCO4)C(=O)[C@@H]3CC[C@H]12 | 0.241 (inactive) | 0.317 | 0.211 | -1.28 (inactive)
10 | C[C@H]1CC[C@@H](C(=O)O)N[C@@H]1c1ccc(C#Cc2ccccc2)cc1 | -0.125 (inactive) | 0.601 | -1.61 | -2.16 (inactive)
11 | C[C@H]1C=CCC(=O)OC[C@H](C)C(=O)N2CCC[C@H]2C(=O)OC1 | 0.23 (inactive) | 0.476 | 0.878 | -0.266 (inactive)
12 | COC(=O)CC=C[C@@H](C)[C@@H](C=NOC[C@@H](O)[C@H]1O[C@@H]2OC(C)(C)O[C@@H]2[C@H]1O)OC | -0.33 (inactive) | -0.0618 | 0.364 | 0.321 (inactive)
13 | COc1ccc(OC[C@@H](CO)OC)cc1 | 0.617 (inactive) | -0.317 | 1.62 | -0.0261 (inactive)
14 | COC(=O)[C@H](C)NC(=O)CCC1CC(OC(=O)NCc2ccc3c(c2)OCO3)CC2(CCCC(COC(=O)NCCC(C)C)O2)O1 (some centres not stated) | 1.11 (inactive) | 0.106 | -0.489 | -6.3 (inactive)
15 | CCOC(=O)[C@H](CC(C)C)NC(=O)CCC1CC(OC(=O)NCc2ccc3c(c2)OCO3)CC2(CCCC(COC(=O)NCCc3ccc(Cl)cc3)O2)O1 (some centres not stated) | -0.0891 (inactive) | 0.137 | -1.66 | -6.16 (inactive)
16 | COC(=O)[C@@H]1CC[C@H](C)[C@@H](c2ccc(Br)cc2)N1 | 1.53 (inactive) | -0.381 | 0.165 | -0.164 (inactive)
17 | CC(C)[C@@H](OCc1ccccc1)[C@H](C)C=NO[C@@H](C)c1cn([C@H](CO)Cc2ccccc2)nn1 | 0.334 (inactive) | -0.0098 | 0.949 | -5.22 (inactive)
18 | CC1(C)O[C@H]2O[C@H]([C@H](O)CON=C3[C@H]4CCn5c(=O)n(-c6ccccc6)c(=O)n5[C@H]4[C@H](O)[C@@H]4O[C@H]34)[C@H](O)[C@H]2O1 | 0.469 (inactive) | -0.0051 | -0.511 | -0.437 (inactive)
19 | CCOC(=O)[C@H](Cc1ccccc1)NC(=O)CCC1CC(OC(=O)NCc2ccc3c(c2)OCO3)CC2(CCCC(COC(=O)NCCOc3ccccc3)O2)O1 (some centres not stated) | -0.125 (inactive) | 0.565 | -1.57 | -0.985 (inactive)
20 | CC(C)=NOC(C)CN1CCCCc2nc(C)c(C)cc21 (configuration not stated) | -0.203 (inactive) | 0.208 | 1.35 | -1.28 (inactive)
21 | COCOc1ccc(Br)cc1C(=O)C=Cc1ccc2c(c1)OCO2 | 0.268 (inactive) | 0.627 | -1.42 | -0.353 (inactive)
22 | CC(C)C(=O)N[C@H]1CCCN1C(=O)C=Cc1ccccc1 | 0.934 (inactive) | -0.168 | -0.64 | -2.18 (inactive)
23 | CCOC(=O)CCN1C(=O)[C@H]2[C@H]3[C@H](O)[C@H](O)CC(=NOCC(C)C)[C@@H]3CC[C@H]2C1=O | -0.0503 (inactive) | 0.203 | -0.379 | -3.95 (inactive)
